# Compound: C#CCNC(=O)CCSSCCC(=O)NCCc1ccc(C=O)c(C=O)c1
# Experiment: lysine labeling ratio R10:1 (500 µM / 50 µM probe), SILAC-ABPP in living cells; higher = lower intrinsic lysine reactivity toward the probe, active = 2 or less
# Settings: HeLa; probe concentrations 500 vs 50 µM
# In short: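 Each lysine carries an R value: the filtered median of MS1 peptide ratios of high probe to low probe, with the median then taken over forward and reverse replicates. These came from living SILAC light and heavy HeLa cells in PBS at room temperature labelled with an alkyne-tagged, disulfide-linked lysine probe at 500 µM or 50 µM, in forward and reverse swaps. The lysates were mixed, clicked to biotin-azide, trypsin-digested, captured on neutravidin, released by DTT, alkylated and run by LC-MS/MS on a TIMS-TOF Pro. The highest value allowed is 20.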
# Chain of UniProt P11717 (P11717 whole entry): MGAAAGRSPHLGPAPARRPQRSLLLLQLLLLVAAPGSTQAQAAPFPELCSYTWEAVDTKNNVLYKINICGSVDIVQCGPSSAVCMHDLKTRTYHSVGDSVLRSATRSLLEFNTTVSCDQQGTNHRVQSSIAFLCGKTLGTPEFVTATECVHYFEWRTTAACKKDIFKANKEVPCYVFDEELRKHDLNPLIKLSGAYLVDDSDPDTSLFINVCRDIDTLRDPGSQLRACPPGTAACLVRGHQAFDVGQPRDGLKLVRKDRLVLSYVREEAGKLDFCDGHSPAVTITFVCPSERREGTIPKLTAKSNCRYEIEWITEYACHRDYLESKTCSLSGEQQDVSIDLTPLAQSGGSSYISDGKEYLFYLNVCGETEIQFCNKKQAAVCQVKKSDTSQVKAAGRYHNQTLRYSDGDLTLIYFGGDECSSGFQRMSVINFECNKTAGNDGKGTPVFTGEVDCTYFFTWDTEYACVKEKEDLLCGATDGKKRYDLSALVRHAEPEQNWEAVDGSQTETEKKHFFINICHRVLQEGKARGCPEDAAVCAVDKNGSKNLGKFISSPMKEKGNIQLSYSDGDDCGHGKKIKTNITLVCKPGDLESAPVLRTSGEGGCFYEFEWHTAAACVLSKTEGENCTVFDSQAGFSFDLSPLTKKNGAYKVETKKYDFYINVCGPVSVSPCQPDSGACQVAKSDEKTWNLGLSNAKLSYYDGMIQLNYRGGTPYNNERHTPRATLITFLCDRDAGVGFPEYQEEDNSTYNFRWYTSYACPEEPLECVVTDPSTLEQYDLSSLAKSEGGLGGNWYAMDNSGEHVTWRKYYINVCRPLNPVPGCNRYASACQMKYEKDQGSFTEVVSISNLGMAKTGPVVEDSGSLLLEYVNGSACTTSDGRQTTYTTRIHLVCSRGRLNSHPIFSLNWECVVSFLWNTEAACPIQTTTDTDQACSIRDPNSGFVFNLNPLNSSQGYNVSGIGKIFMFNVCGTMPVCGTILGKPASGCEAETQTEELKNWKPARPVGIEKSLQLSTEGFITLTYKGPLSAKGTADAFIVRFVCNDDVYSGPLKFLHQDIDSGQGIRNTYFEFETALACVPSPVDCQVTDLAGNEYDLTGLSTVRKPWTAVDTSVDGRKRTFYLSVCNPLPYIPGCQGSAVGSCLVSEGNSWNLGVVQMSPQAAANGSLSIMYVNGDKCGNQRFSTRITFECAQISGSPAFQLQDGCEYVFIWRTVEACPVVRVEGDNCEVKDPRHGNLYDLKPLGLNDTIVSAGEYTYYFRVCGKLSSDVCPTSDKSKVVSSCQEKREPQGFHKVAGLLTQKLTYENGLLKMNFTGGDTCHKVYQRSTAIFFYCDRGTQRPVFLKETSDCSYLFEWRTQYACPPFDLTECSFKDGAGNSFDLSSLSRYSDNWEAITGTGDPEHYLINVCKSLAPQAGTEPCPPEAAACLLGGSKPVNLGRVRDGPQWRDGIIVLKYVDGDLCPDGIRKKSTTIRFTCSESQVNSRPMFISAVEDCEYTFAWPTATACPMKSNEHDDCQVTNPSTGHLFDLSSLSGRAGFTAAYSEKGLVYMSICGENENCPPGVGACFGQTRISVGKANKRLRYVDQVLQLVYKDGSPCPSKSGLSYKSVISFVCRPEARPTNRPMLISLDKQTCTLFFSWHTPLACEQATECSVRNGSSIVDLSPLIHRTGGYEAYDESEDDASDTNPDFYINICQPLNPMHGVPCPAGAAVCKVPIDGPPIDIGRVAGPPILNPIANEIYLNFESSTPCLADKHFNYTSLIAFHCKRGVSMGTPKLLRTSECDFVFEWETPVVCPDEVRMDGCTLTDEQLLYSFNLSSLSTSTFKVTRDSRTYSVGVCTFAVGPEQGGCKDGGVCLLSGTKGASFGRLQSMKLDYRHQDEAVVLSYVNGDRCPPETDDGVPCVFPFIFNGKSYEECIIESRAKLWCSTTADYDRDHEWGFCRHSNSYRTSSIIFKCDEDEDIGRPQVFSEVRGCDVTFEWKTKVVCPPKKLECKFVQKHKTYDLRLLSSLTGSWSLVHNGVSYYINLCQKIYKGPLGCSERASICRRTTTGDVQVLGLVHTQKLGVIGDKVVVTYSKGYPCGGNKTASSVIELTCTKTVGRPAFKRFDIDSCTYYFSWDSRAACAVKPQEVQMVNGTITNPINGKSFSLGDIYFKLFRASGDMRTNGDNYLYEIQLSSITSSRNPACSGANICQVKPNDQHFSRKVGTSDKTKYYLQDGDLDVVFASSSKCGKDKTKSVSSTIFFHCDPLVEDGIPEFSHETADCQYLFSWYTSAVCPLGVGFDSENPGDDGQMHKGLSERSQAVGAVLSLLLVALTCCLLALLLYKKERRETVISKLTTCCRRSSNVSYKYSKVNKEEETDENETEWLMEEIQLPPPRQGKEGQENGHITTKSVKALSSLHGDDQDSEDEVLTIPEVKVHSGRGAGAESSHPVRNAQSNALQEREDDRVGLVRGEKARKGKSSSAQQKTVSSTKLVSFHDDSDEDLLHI
# Chain of UniProt P02786 (P02786 whole entry, looked up): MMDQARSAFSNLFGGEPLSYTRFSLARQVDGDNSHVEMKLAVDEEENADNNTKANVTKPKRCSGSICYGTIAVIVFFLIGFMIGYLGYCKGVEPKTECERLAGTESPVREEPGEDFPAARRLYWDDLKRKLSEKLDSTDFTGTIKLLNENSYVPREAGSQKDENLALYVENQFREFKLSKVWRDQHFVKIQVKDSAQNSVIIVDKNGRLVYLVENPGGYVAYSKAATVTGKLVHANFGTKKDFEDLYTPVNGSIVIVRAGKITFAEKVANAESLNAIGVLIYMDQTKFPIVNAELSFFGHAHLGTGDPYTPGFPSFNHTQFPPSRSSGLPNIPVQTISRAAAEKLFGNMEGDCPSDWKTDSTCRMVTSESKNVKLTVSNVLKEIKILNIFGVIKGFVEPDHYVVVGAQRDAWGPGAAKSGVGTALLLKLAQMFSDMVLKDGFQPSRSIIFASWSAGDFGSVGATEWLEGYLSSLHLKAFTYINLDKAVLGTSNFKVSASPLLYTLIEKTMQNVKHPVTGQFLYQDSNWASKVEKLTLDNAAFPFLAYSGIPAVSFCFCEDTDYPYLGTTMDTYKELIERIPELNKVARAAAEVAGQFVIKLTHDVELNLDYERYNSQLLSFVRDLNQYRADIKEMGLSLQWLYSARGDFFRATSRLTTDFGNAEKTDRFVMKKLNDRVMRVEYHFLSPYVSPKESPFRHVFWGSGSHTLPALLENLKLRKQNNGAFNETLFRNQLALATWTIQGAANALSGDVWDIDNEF
# Chain of UniProt P49720 (P49720 whole entry): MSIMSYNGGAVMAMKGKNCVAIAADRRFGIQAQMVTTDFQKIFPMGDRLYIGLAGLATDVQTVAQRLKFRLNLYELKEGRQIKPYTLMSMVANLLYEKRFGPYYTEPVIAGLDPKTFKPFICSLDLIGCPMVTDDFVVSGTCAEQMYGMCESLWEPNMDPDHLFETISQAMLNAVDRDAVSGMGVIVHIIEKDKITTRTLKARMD
# Chain of UniProt P50454 (P50454 whole entry): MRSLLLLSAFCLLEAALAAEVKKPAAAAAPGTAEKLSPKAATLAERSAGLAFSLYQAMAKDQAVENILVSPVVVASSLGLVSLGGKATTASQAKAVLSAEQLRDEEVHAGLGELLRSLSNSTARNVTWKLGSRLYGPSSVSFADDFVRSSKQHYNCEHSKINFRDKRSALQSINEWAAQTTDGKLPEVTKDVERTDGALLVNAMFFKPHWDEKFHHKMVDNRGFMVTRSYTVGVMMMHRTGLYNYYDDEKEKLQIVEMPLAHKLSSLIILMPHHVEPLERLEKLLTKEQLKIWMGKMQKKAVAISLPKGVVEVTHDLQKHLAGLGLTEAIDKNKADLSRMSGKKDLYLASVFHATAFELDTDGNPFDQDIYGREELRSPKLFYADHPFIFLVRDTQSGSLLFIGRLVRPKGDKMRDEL
# Chain of UniProt P02787 (P02787 whole entry): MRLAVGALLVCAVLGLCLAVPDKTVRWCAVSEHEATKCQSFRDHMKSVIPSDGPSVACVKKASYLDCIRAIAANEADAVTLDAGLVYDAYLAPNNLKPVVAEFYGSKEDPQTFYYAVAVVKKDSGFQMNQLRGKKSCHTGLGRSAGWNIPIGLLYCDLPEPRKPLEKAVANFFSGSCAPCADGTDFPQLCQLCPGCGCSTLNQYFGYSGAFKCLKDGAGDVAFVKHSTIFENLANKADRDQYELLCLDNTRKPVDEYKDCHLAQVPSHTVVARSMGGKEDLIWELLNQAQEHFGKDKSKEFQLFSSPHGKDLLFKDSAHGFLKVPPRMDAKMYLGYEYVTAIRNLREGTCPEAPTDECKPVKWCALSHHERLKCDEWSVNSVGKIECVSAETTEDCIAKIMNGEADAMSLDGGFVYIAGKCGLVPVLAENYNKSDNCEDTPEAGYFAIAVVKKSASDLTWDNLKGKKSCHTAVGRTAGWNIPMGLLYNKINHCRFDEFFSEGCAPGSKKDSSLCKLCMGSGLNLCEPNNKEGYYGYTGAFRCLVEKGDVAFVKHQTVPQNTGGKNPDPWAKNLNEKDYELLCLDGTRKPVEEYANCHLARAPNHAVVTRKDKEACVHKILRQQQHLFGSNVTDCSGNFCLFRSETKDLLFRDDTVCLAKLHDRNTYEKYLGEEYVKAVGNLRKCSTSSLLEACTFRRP
# Chain of UniProt Q9HDC9 (Q9HDC9 whole entry): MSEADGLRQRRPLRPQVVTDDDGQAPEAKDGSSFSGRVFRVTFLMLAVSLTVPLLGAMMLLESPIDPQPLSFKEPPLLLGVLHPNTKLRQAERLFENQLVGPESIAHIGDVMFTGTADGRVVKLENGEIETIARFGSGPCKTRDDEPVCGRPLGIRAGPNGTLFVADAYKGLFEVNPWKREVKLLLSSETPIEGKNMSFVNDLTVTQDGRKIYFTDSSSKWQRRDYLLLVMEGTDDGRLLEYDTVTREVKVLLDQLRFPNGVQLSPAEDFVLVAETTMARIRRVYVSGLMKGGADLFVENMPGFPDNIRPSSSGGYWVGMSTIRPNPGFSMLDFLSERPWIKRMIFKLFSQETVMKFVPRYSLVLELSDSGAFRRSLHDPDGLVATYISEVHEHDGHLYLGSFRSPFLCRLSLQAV
# Chain of UniProt Q9Y5J9 (Q9Y5J9 whole entry): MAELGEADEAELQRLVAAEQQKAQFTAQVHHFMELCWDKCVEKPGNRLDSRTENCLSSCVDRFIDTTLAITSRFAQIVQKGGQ
row,Target,lysine labeling ratio R10:1
1,EDIL3 (lysine site: K429) (UniProt O43854),1.21 (active)
2,UniProt Q9HDC9 (lysine site: K356),2.37 (inactive)
3,ROR2 (lysine site: K97) (UniProt Q01974),6.68 (inactive)
4,TLN1 (lysine site: K138) (UniProt Q9Y490),1.21 (active)
5,TFRC (lysine site: K128) (UniProt P02786),6.74 (inactive)
6,SLC3A2 (lysine site: K257) (UniProt P08195),1.64 (active)
7,VAT1 (lysine site: K391) (UniProt Q99536),2.03 (inactive)
8,MET (lysine site: K725) (UniProt P08581),0.656 (active)
9,IGF2R (lysine site: K1776) (UniProt P11717),2.48 (inactive)
10,UniProt Q9UHN6 (lysine site: K1278),1.31 (active)
11,UniProt Q15149 (lysine site: K3384),4.26 (inactive)
12,UniProt Q86UP0 (lysine site: K324),1.82 (active)
13,SPTBN1 (lysine site: K1939) (UniProt Q01082),3.41 (inactive)
14,HSPA5 (lysine site: K382) (UniProt P11021),1.18 (active)
15,TIMM8B (lysine site: K80) (UniProt Q9Y5J9),1.18 (active)
16,CEP250 (lysine site: K1048) (UniProt Q9BV73),7.19 (inactive)
17,SLC25A5 (lysine site: K147) (UniProt P05141),4.57 (inactive)
18,UniProt P49720 (lysine site: K77),2.88 (inactive)
19,TF (lysine site: K134) (UniProt P02787),2.36 (inactive)
20,CALD1 (lysine site: K534) (UniProt Q05682),0.785 (active)

row,Target,lysine labeling ratio R10:1
1,GPC1 (lysine site: K277) (UniProt P35052),2.26 (inactive)
2,UniProt P05787 (lysine site: K472),2.67 (inactive)
3,ITGA1 (lysine site: K1046) (UniProt P56199),0.547 (active)
4,GPI (lysine site: K34) (UniProt P06744),2.53 (inactive)
5,IGF2R (lysine site: K2197) (UniProt P11717),8.12 (inactive)
6,SERPINH1 (lysine site: K39) (UniProt P50454),5.74 (inactive)
7,CACNA2D1 (lysine site: K842) (UniProt P54289),4.24 (inactive)
8,HNRNPC (lysine site: K98) (UniProt P07910),3.25 (inactive)
9,SEMA3C (lysine site: K391) (UniProt Q99985),4.13 (inactive)
10,HSPA8 (lysine site: K319) (UniProt P11142),4.74 (inactive)
11,XRCC6 (lysine site: K317) (UniProt P12956),3.53 (inactive)
12,UniProt P55285 (lysine site: K418),1.1 (active)
13,RPL35A (lysine site: K73) (UniProt P18077),3.82 (inactive)
14,SUB1 (lysine site: K68) (UniProt P53999),8.07 (inactive)
15,UniProt Q8N441 (lysine site: K34),3.03 (inactive)
16,TFRC (lysine site: K585) (UniProt P02786),4.53 (inactive)
17,C3 (lysine site: K1535) (UniProt P01024),5.81 (inactive)
18,ITGA5 (lysine site: K588) (UniProt P08648),1.72 (active)
19,PLS3 (lysine site: K315) (UniProt P13797),1.71 (active)
20,CAPZB (lysine site: K57) (UniProt P47756),1.35 (active)

# From the supplement of paper PMC11001985
